Measured potencies and affinities stand elsewhere.
Tests used:
Klebsiella pneumoniae = details: Concentration 20 uM; ASSAY_TEST Inhibition of Bacterial Growth; detection method Absorption (OD600); MEDIA CAMHB; plate type 384well; NBS; CORNING #3640; time 18 hr
Candida albicans = details: 20 µM
Cryptococcus neoformans = details: Concentration 20 uM; ASSAY_TEST Inhibition of Fungal Growth; detection method Resazurin; Absorption (OD600-OD570); plate type 384well; NBS; CORNING #3640

SMILES	Inhibition (Klebsiella pneumoniae) [%]	Inhibition (Candida albicans) [%]	Inhibition (Cryptococcus neoformans) [%]
C=C(C)[C@@H]1[C@H]2OC(=O)[C@@H]1[C@]1(O)C[C@H]3O[C@]34C(=O)O[C@H]2[C@]14C.CC(C)(O)[C@@H]1[C@H]2OC(=O)[C@@H]1[C@]1(O)C[C@H]3O[C@]34C(=O)O[C@H]2[C@]14C	10.94	2.79	-5.47
CN1CCN2c3ncccc3Cc3ccccc3C2C1 (configuration not stated) [MIRTAZAPINE]	5.61	4.27	3.57
CN/C(=N\CCSCc1nc[nH]c1C)NC#N [CIMETIDINE]	3.14	3.16	2.1
Nc1nc2ccc(Cl)cc2c2nc(-c3ccco3)nn12 [CGS-15943]	10.58	6.09	-14.37
CC(C)C(=O)Nc1ccc([N+](=O)[O-])c(C(F)(F)F)c1 [FLUTAMIDE]	13.37	3.45	1.08
CNCC(O)c1ccc(O)cc1 (configuration not stated) [OXEDRINE]	-0.12	5.72	1.4
CC(C)NCC(O)c1ccc(O)c(O)c1.Cl (configuration not stated) [ISOPROTERENOL HYDROCHLORIDE]	6.57	2.42	0.22
C=C1C[C@@H]2[C@H](CC[C@]3(C)C(=O)CC[C@@H]23)[C@@]2(C)C=CC(=O)C=C12 [EXEMESTANE]	6.02	5.81	-8.06
CCC1(c2ccc(N)cc2)CCC(=O)NC1=O (configuration not stated) [AMINOGLUTETHIMIDE]	3.02	2.63	-5.32
